Measurements: PubChem BioAssay (NCATS)
Records with an inconclusive call do not appear. Activity calls are given as the source filed them. The call rests on the fitted dose curve; in most records, active means well fitted inhibition curve with a large enough effect; inconclusive means small, poorly fitted or top-dose-only effect, or effect the other way; inactive means flat fitted curve, though single readings scatter.

These molecules were tested against ATP-dependent 6-phosphofructokinase (Trypanosoma brucei brucei) (UniProt O15648) (assay: qHTS Assay to Find Inhibitors of T. brucei phosphofructokinase: hit validation (AID 492961)). Conditions: T. brucei PFK, ADP-Glo luminescence; series mostly up to 51.4 µM.
Sequence of ATP-dependent 6-phosphofructokinase (Trypanosoma brucei brucei) (O15648 whole entry, looked up): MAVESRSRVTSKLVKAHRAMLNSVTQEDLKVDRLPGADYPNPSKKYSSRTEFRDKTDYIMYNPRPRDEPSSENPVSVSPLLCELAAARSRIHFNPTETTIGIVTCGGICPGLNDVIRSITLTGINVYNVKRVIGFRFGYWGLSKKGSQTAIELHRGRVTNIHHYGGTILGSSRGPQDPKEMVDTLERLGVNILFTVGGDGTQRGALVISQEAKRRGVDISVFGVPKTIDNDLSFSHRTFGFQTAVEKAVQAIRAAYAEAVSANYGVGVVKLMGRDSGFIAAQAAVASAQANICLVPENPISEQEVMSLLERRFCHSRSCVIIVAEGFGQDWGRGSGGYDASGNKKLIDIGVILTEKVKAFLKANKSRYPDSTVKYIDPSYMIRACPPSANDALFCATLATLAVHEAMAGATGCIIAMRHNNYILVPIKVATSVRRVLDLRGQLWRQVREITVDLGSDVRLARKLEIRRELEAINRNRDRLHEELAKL
Procedure, shortened: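 Luminescence from ADP-Glo reports ADP generated as T. brucei PFK (1.25 nM) phosphorylates 0.5 mM fructose-6-phosphate using 0.1 mM ATP. Reactions ran 45 min at room temperature, pH 8.0.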
With COc1ccc2cc(CCC(C)=O)ccc2c1 the outcome was “inactive”.
With Nc1ccncc1N the outcome was “inactive”.
With CCCCCC(C)N (stereo not drawn) the outcome was “inactive”.
For O=C(O)Cc1cn(-c2ccccc2)nc1-c1ccc(Cl)cc1, the outcome was “inactive”.
With CC(=O)NCc1c(I)c(NC(C)=O)c(I)c(C(=O)O)c1I the outcome was “inactive”.
For Cc1ccsc1C(=CCCN1CCC[C@@H](C(=O)O)C1)c1sccc1C, the outcome was “inactive”.
With CCCCCCCC(=O)OCC(O)CO (stereo not drawn) the outcome was “inactive”.
With NC(=O)CC[C@@H](N)C(=O)O the outcome was “inactive”.
For COc1ccc(Cc2cnc(N)nc2N)cc1OC, the outcome was “inactive”.
For CC(CSC(=O)c1ccccc1)C(=O)N1C[C@@H](Sc2ccccc2)C[C@H]1C(=O)O (stereo partly drawn), the outcome was “inactive”.
With Nc1ncnc(Nc2ccccc2)n1 the outcome was “inactive”.
With NC(=O)NS(=O)(=O)c1ccc(N)cc1 the outcome was “inactive”.
COc1ccc(C(=O)N2CCN(CC(=O)N3CCOCC3)CC2)cc1 was tested, and the outcome was “inactive”.
